Measurements taken from PubChem BioAssay (NCATS).
Records with an inconclusive call do not appear. A call without a number means that no potency is given here. Activity calls are given as the source filed them. The call rests on the fitted dose curve; in most records, active means well fitted curve in the direction sought with a large enough effect; inconclusive means small, poorly fitted or top-dose-only effect, or another doubt; inactive means no such curve, though single readings can be large; an effect the other way counts as inactive or inconclusive.

Key:
[1] = test system: Zika virus NS2B-NS3 protease; experiment: Primary screen GU AMC qHTS for Zika virus inhibitors (AID 1347154); settings: Zika NS2B-NS3 unlinked protease, AMC fluorogenic substrate; series mostly up to 54.1 µM; further: nearly all actives have a fitted effect of over 70% in size; further: potency means the concentration at half of the fitted maximal effect
Procedure, shortened: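 Unlinked Zika NS2B hydrophilic domain/NS3 protease domain noncovalent complex (25 nM final) in 10 mM Tris-HCl pH 8.0, 0.01% Tween 20, with AMC peptide substrate. Fluorescence (ex 340, em 450 nm) change over 15 min, room temperature; percent inhibition fitted to 4-parameter Hill equation.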

[2] = qHTS to identify inhibitors of the type 1 interferon - major histocompatibility complex class I in skeletal muscle: primary screen against the NCATS Pharmaceutical Collection (AID 1347407); settings: human skeletal muscle cells, IFN-b-induced MHC-I HiBiT luminescence, 24 h; series mostly up to 45.9 µM;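 further: luminescence of HiBiT knocked into endogenous HLA-B as interferon-induced MHC class I level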; further: potency means the concentration at half of the fitted maximal effect
Procedure, shortened: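 Compounds […] were added to CRISPR-engineered HLA-B-HiBiT C25cl48 human myoblasts with 4.0 ng/ml IFN-beta. After 24 hrs at 37 C, cells were lysed and HiBiT luminescence measured.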

[3] = molecular target: Protein phosphatase 1D (Homo sapiens) (UniProt O15297); experiment: RapidFire Mass Spectrometry qHTS Assay for Modulators of WT P53-Induced Phosphatase 1 (WIP1) (AID 1347424); settings: WIP1 dephosphorylation of phosphopeptide, RapidFire MS; series mostly up to 63 µM;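 further: amount of dephosphorylated VEPPL-S-QETFS peptide product formed by WIP1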
Chain of Protein phosphatase 1D (Homo sapiens) (O15297 whole entry, looked up): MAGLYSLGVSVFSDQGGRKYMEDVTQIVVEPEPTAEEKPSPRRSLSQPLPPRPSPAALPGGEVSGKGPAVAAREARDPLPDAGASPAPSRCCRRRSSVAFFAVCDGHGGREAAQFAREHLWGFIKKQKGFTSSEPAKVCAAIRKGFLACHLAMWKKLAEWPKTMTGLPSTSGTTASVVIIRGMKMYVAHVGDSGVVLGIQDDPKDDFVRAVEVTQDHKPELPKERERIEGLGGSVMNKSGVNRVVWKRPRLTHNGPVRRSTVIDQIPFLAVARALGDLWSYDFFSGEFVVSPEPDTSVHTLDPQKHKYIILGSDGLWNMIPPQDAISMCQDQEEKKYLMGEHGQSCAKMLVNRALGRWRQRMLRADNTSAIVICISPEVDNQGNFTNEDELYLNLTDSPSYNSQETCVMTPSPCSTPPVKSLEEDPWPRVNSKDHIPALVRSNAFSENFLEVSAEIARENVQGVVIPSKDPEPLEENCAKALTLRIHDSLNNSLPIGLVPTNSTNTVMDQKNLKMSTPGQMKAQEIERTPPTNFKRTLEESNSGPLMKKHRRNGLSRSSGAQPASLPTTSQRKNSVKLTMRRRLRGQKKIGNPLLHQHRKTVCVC
Procedure, shortened: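 WIP1 (10 nM final) was preincubated 1 h at room temperature with compounds in Tris-HCl pH 7.5, 30 mM MgCl2, TCEP, EGTA, BSA; 2 uM VEPPL-pS-QETFS phosphopeptide was added for 5 min, quenched with formic acid, and dephosphorylated product quantified by RapidFire MS.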

[4] = molecular target: Protein phosphatase 1D (Homo sapiens) (UniProt O15297); experiment: Rhodamine-PBP qHTS Assay for Modulators of WT P53-Induced Phosphatase 1 (WIP1) (AID 1347425); settings: recombinant WIP1, Rhodamine-PBP phosphate fluorescence, real-time; series mostly up to 57.5 µM
Procedure, shortened: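 Read-out: Rhodamine-PBP fluorescence (ex 525/em 598 nm) for released Pi, read each minute for 11 min after adding 10 uM VEPPL-pS-QETFS; signal taken as f1 minus pre-substrate f0. Enzyme 5 nM WIP1 with 1 hr room-temperature compound preincubation.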

Structure (SMILES)	Potency [1]	Potency [2]	Potency [3]	outcome [4]
CCC(=O)O[C@]1(C(=O)COC)[C@@H](C)C[C@H]2[C@@H]3CCC4=CC(=O)C=C[C@]4(C)C3(F)[C@@H](O)C[C@@]21C (stereo partly specified)	inactive	inactive	inactive	inactive
COC(=O)/C=C\C(=O)OC	inactive	inactive	inactive	inactive
CCCCOC(=O)CCCCCCCCC(=O)OCCCC	inactive	inactive	inactive	inactive
CCC[C@H](N[C@@H](C)C(=O)N1[C@H](C(=O)O)C[C@@H]2CCCC[C@@H]21)C(=O)OCC	inactive	inactive	inactive	inactive
Nc1c(I)cc(I)c(C(=O)N(CCC(=O)O)c2ccccc2)c1I	inactive	inactive	inactive	inactive
OC(CCCN1CCCCC1)(c1ccccc1)c1ccccc1	inactive	inactive	inactive	inactive
Cc1ccc2ccc(Cl)cc2n1	inactive	inactive	inactive	inactive
Cc1onc(-c2ccccc2)c1C(=O)Cl	inactive	inactive	inactive	inactive
CC[C@@]1(O)C(=O)OCc2c1cc1n(c2=O)Cc2c-1nc1ccccc1c2/C=N/OC(C)(C)C	14.4 µM (active)	0.745 µM (active)	inactive	inactive
CC(C)CCCC(C)NCCC(C)C (stereo unspecified)	inactive	inactive	inactive	inactive
O=C(O)[C@@H](O)[C@H](O)[C@H](O)[C@@H](O)C(=O)O	inactive	inactive	inactive	inactive
COc1ccc([C@@H]2Sc3ccccc3NC(=O)[C@@H]2O)cc1	inactive	inactive	inactive	inactive
CC(C)C(C)(C)C(C)(C)C(C)(C)S	inactive	inactive	inactive	inactive
O=C(c1ccco1)N1CCNCC1	inactive	inactive	inactive	inactive
Cn1c(=O)c2c(ncn2CC(=O)O)n(C)c1=O	inactive	inactive	inactive	inactive
CCCCOCCOC(=O)c1cccnc1	inactive	inactive	inactive	inactive
CC(C)(C)C1CCC(CC2=C(O)c3ccccc3C(=O)C2=O)CC1 (stereo unspecified)	inactive	inactive	inactive	inactive
O=C1CC2(CCCC2)CC(=O)N1	inactive	inactive	inactive	inactive
Cc1ccccc1C(=O)N1CC/C(=N\OS(=O)(=O)O)c2ccc(Cl)cc21	inactive	inactive	inactive	inactive
CCOC(=O)[C@H](CCc1ccccc1)N[C@@H](C)C(=O)N(CC(=O)O)C1Cc2ccccc2C1	inactive	inactive	inactive	inactive
CNC(=O)c1c(I)c(NC(C)=O)c(I)c(C(=O)O)c1I	inactive	inactive	inactive	inactive
CCCCCC[C@@H](CCC)C(=O)O	inactive	inactive	inactive	inactive
CCN(CC)CCN	inactive	inactive	inactive	inactive
CCOC(=O)C(=O)CCc1ccccc1	inactive	inactive	inactive	inactive
CC(C)=CCC/C(C)=C/CC/C(C)=C/CCC(=O)OC/C=C(\C)CCC=C(C)C	inactive	inactive	inactive	inactive
O=C1c2ccccc2CCc2ccccc21	inactive	inactive	inactive	inactive
C[N+]1(C)CCC(OC(=O)C(O)(c2ccccc2)C2CCCC2)C1 (stereo unspecified)	inactive	inactive	inactive	inactive

Structure (SMILES)	Potency [1]	Potency [2]	Potency [3]	outcome [4]
CCCCC(CC)CNC(=O)CC(C)OC(=O)CCC(=O)O (stereo unspecified)	inactive	inactive	inactive	inactive
Cc1ccccc1N1CCN(CCc2nnc3n2CCCC3)CC1	inactive	inactive	inactive	inactive
COC(=O)c1cc(Cl)c(NC(C)=O)cc1OC	inactive	inactive	inactive	inactive
Nc1c2ccccc2nc2ccccc12	35.5 µM (active)	inactive	inactive	inactive
NC(=O)COCCN1CCN(C(c2ccccc2)c2ccc(Cl)cc2)CC1 (stereo unspecified)	inactive	inactive	inactive	inactive
CC(C)(C)c1cc(C=O)cc(C(C)(C)C)c1O	inactive	inactive	inactive	inactive
CC(CCc1ccc2c(c1)OCO2)NN (stereo unspecified)	inactive	inactive	inactive	inactive
O=C(CO)[C@@H](O)[C@H](O)[C@@H](O)CO	inactive	inactive	inactive	inactive
COc1ccccc1N1CCN(CC(O)COc2cc(OC)c(OC)c(OC)c2)CC1 (stereo unspecified)	inactive	inactive	inactive	inactive
CSCC[C@H](NC(=O)[C@H](Cc1c[nH]c2ccccc12)NC(=O)CCNC(=O)OC(C)(C)C)C(=O)N[C@@H](CC(=O)O)C(=O)N[C@@H](Cc1ccccc1)C(N)=O	inactive	inactive	inactive	inactive
OCCc1ccccc1	inactive	inactive	inactive	inactive
[O-][n+]1cccc(/C(Cl)=N/OC[C@@H](O)CN2CCCCC2)c1	inactive	inactive	inactive	inactive
CC(C)(C)c1ccc(C(=O)CCCCl)cc1	inactive	inactive	inactive	inactive
CC(=O)c1ccc(O)c(C(N)=O)c1	inactive	inactive	inactive	inactive
CO[C@@H]1[C@@H](OC)[C@H](C)[C@@](O)(CC(=O)O)O[C@H]1[C@H](C)[C@H]1O[C@@]2(CC[C@@](C)([C@H]3CC[C@@](C)([C@@H]4O[C@@H]([C@H]5O[C@](C)(O)[C@H](C)C[C@@H]5C)C[C@@H]4OC4C[C@H](OC)[C@@H](OC)[C@H](C)O4)O3)O2)C[C@H](O)[C@H]1C (stereo partly specified)	inactive	inactive	inactive	inactive
CC(NC(CCc1ccccc1)C(=O)O)C(=O)N1C(=O)N(C)CC1C(=O)O (stereo unspecified)	inactive	inactive	inactive	inactive
C[C@H]1C[C@H](O)c2ccsc2S1(=O)=O	inactive	inactive	inactive	inactive
c1ccc2occc2c1	inactive	inactive	inactive	inactive
Nc1ccc(C(=O)OCC(O)CO)cc1 (stereo unspecified)	inactive	inactive	inactive	inactive
CC(=O)N1CCN(c2ccc(O)cc2)CC1	inactive	inactive	inactive	inactive
COc1cc(OC)nc(O[C@H](C(=O)O)C(OC)(c2ccccc2)c2ccccc2)n1	inactive	inactive	inactive	inactive
C#Cc1ccc(-c2ccccc2F)cc1	inactive	inactive	inactive	inactive
CCS(=O)(=O)c1ccc(OC)c(C(=O)OC)c1	inactive	inactive	inactive	inactive
CCN1CCCC1CN (stereo unspecified)	inactive	inactive	inactive	inactive
CCOC(=O)N1CCC(n2c(=O)[nH]c3cc(Cl)ccc32)CC1	inactive	inactive	inactive	inactive
N=C(N)c1ccc(OCCCOc2ccc(C(=N)N)cc2)cc1	inactive	inactive	inactive	inactive
Cc1cc(O)c(C)c(C)c1O	inactive	inactive	inactive	inactive

Structure (SMILES)	Potency [1]	Potency [2]	Potency [3]	outcome [4]
Cc1cnc(NS(=O)(=O)c2ccc(N)cc2)nc1	inactive	inactive	inactive	inactive
CC1CCCCN1CCCOC(=O)c1ccc(OC2CCCCC2)cc1 (stereo unspecified)	inactive	inactive	inactive	inactive
O=C(CCOCCOCCOCCOCCC(=O)Nc1c(I)cc(I)c(C(=O)O)c1I)Nc1c(I)cc(I)c(C(=O)O)c1I	inactive	inactive	inactive	inactive
CC(=O)N[C@@H](CCC(N)=O)C(=O)O	inactive	inactive	inactive	inactive
CC(=O)OCC(=O)[C@@]1(O)CCC2C3CCC4=CC(=O)CC[C@]4(C)C3[C@@H](O)C[C@@]21C (stereo partly specified)	inactive	inactive	inactive	inactive
O=C(O)c1ccccc1S	inactive	inactive	inactive	inactive
COCCc1ccc(OCC2CO2)cc1 (stereo unspecified)	inactive	inactive	inactive	inactive
CCOC(=O)N1CCC(Nc2ccc(Cl)cc2N)CC1	inactive	inactive	inactive	inactive
C=C(C)C(=O)OCC(O)CO (stereo unspecified)	inactive	inactive	inactive	inactive
CCOC(=O)CN1CCCC1=O	inactive	inactive	inactive	inactive
Cc1ccc(C(=O)C(=O)O)cc1C	inactive	inactive	inactive	inactive
O=C1Nc2cc(Cl)ccc2Oc2ccccc21	inactive	inactive	inactive	inactive
O=C(O)c1ccc(OCCN2CCCCC2)cc1	inactive	inactive	inactive	inactive
COC(=O)/C=C(/C)N	inactive	inactive	inactive	inactive
COc1ccc2c(c1)c(CC(=O)OC/C=C(\C)CC/C=C(\C)CCC=C(C)C)c(C)n2C(=O)c1ccc(Cl)cc1	inactive	inactive	inactive	inactive
CC(C)C[C@@H]1[C@H](c2ccccc2)OC(=O)N1CCCN1CCCCCC1	inactive	inactive	inactive	inactive
CC(=O)c1cc2ccccc2s1	inactive	inactive	inactive	inactive
O=C(c1ccccc1)c1ccccc1	inactive	inactive	inactive	inactive
O=C(O)c1cn(C2CC2)c2cc(Cl)c(F)cc2c1=O	inactive	inactive	inactive	inactive
CN(C)CCOC(c1ccccc1)c1ccc(Br)cc1 (stereo unspecified)	inactive	inactive	inactive	inactive
O=C(O)/C=C(\CC(=O)O)C(=O)O	inactive	inactive	inactive	inactive
COc1cc(S(N)(=O)=O)cc(C(=O)O)c1OC	inactive	inactive	inactive	inactive
COC(=O)c1c(Cl)c(Cl)c(C(=O)OC)c(Cl)c1Cl	inactive	inactive	inactive	inactive
NC(=O)NC1N=C([O][Al])NC1=O (stereo unspecified)	inactive	inactive	inactive	inactive
CO[C@@H]1[C@@H](O[C@@H]2O[C@H](C)[C@@H](O[C@H]3C[C@@](C)(O)[C@@H](O)[C@H](C)O3)[C@H](N(C)C)[C@H]2O)[C@@H](CC=O)C[C@@H](C)[C@@H](O[C@@H]2CC[C@H](N(C)C)[C@@H](C)O2)/C=C/C=C/C[C@@H](C)OC(=O)C[C@H]1OC(C)=O	inactive	inactive	inactive	inactive
